Where a name gives a salt, the structure may show the parent alone.
These compounds were tested on Danio rerio larvae (5 dpf) (assay: habituation (activity change first vs second 5 min of 1-s interval sound, period 17) minus DMSO control (percentage points); higher = larger habituation measure than DMSO larvae). Conditions: 10 µM; exposure time: 3 h pre-incubation + 3 h imaging.
Protocol: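 Wild-type 5 dpf zebrafish larvae (n=48 per drug, 96-well plates, 28.5 °C) were exposed to Tocris FDA-approved library compounds at 10 µM (0.1% DMSO) for 3 h before and 3 h during imaging. Images were taken every 6 s during visual and acoustic stimuli, and larvae were tracked with Z-LaP Tracker. Each measure is the treated-group mean minus the DMSO control mean (n=844), in percentage points. This mapping covers compounds with 5-character plate codes.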
`Clc1ccc2nsnc2c1NC1=NCCN1` [Tizanidine hydrochloride] gave a habituation of -2.36.
Compound `CC(C)(C(=O)O)c1ccc(C(O)CCCN2CCC(C(O)(c3ccccc3)c3ccccc3)CC2)cc1` (configuration not stated) [Fexofenadine hydrochloride] has a habituation of 3.94.
With `CC(C)OC(=O)C(C)(C)Oc1ccc(C(=O)c2ccc(Cl)cc2)cc1` [Fenofibrate] the habituation was -2.39.
In the case of `OC(c1cc(C(F)(F)F)nc2c(C(F)(F)F)cccc12)C1CCCCN1` (configuration not stated) [Mefloquine hydrochloride], the habituation is reported as 3.04.
Work on `OCc1cc(C(O)CNCCCCCCOCCCCc2ccccc2)ccc1O` (configuration not stated) [Salmeterol xinafoate] yielded a habituation of -0.659.
In the case of `C[C@@H]1C[C@H]2[C@@H]3CCC4=CC(=O)C=C[C@]4(C)[C@@]3(F)[C@@H](O)C[C@]2(C)[C@@]1(O)C(=O)CO` [Dexamethasone], the habituation is reported as 2.24.
Work on `CCCC1O[C@@H]2C[C@H]3[C@@H]4CCC5=CC(=O)C=C[C@]5(C)[C@H]4[C@@H](O)C[C@]3(C)[C@]2(C(=O)CO)O1` (some centres not stated) [Budesonide] yielded a habituation of -1.55.
Work on `NC(=O)OCC(COC(N)=O)c1ccccc1` [Felbamate] yielded a habituation of 2.5.
`CCCCCCCN(CC)CCCC(O)c1ccc(NS(C)(=O)=O)cc1` (configuration not stated) [Ibutilide hemifumarate] showed a habituation of -0.126.
For `NS(=O)(=O)c1cc2c(cc1Cl)NC(C1CC3C=CC1C3)NS2(=O)=O` (configuration not stated) [Cyclothiazide], the habituation was 1.92.
`CN(C)CCc1c[nH]c2ccc(C[C@H]3COC(=O)N3)cc12` [Zolmitriptan] was tested, and the habituation was -0.595.
With `CCc1nc(N)nc(N)c1-c1ccc(Cl)cc1` [Pyrimethamine] the habituation was 3.38.
`COCCc1ccc(OCC(O)CNC(C)C)cc1` (configuration not stated) [Metoprolol tartrate] was tested, and the habituation was -3.41.
Work on `N#Cc1ccc2[nH]cc(CCCCN3CCN(c4ccc5oc(C(N)=O)cc5c4)CC3)c2c1` [Vilazodone hydrochloride] yielded a habituation of -2.05.
With `OCCN1C[C@H](O)[C@@H](O)[C@H](O)[C@H]1CO` [Miglitol] the habituation was -1.71.
For `Cc1cc2c(s1)Nc1ccccc1N=C2N1CCN(C)CC1` [Olanzapine], the habituation was 0.758.
`COc1ccccc1Oc1c(NS(=O)(=O)c2ccc(C(C)(C)C)cc2)nc(-c2ncccn2)nc1OCCO` [Bosentan] showed a habituation of 4.58.
In the case of `COc1cc([C@@H]2c3cc4c(cc3[C@@H](O[C@@H]3O[C@@H]5CO[C@@H](C)O[C@H]5[C@H](O)[C@H]3O)[C@H]3COC(=O)[C@H]23)OCO4)cc(OC)c1O` [Etoposide], the habituation is reported as 1.7.
Work on `COc1cc(N)c(Cl)cc1C(=O)NC1CCN(CCCOc2ccc(F)cc2)CC1OC` (configuration not stated) [Cisapride] yielded a habituation of 4.4.
With `CC[C@H]1OC(=O)[C@H](C)[C@@H](O[C@H]2C[C@@](C)(OC)[C@@H](O)[C@H](C)O2)[C@H](C)[C@@H](O[C@@H]2O[C@H](C)C[C@H](N(C)C)[C@H]2O)[C@](C)(O)C[C@@H](C)CN(C)[C@H](C)[C@@H](O)[C@]1(C)O` [Azithromycin] the habituation was 3.26.
`COc1ccccc1OCC(O)CN1CCN(CC(=O)Nc2c(C)cccc2C)CC1` (configuration not stated) [Ranolazine dihydrochloride] gave a habituation of -2.2.
Compound `CC(C)COCC(CN(Cc1ccccc1)c1ccccc1)N1CCCC1` (configuration not stated) [Bepridil hydrochloride] has a habituation of -5.91.
With `CC(=O)Nc1ccc(O)cc1` [Acetaminophen] the habituation was -1.62.
`CC(=O)Oc1cc2c(s1)CCN(C(C(=O)C1CC1)c1ccccc1F)C2` (configuration not stated) [Prasugrel] gave a habituation of 0.528.
With `CCCc1nn(C)c2c(=O)[nH]c(-c3cc(S(=O)(=O)N4CCN(C)CC4)ccc3OCC)nc12` [Sildenafil citrate] the habituation was -2.72.
With `O=C(O)C[C@H](O)C[C@H](O)/C=C/c1c(C2CC2)nc2ccccc2c1-c1ccc(F)cc1` [Pitavastatin calcium] the habituation was -5.34.
Work on `CNC(=O)c1cc(Oc2ccc(NC(=O)Nc3ccc(Cl)c(C(F)(F)F)c3)cc2)ccn1` [Sorafenib] yielded a habituation of -9.55.
Work on `O=C1CCc2ccc(OCCCCN3CCN(c4cccc(Cl)c4Cl)CC3)cc2N1` [Aripiprazole] yielded a habituation of -7.85.
Compound `N#C[C@@H]1C[C@@H]2C[C@@H]2N1C(=O)[C@@H](N)C12CC3CC(CC(O)(C3)C1)C2` [Saxagliptin hydrochloride] has a habituation of 2.76.
In the case of `CN[C@H]1CC[C@@H](c2ccc(Cl)c(Cl)c2)c2ccccc21` [Sertraline hydrochloride], the habituation is reported as -8.76.
`COc1cc2nccc(Oc3ccc(NC(=O)C4(C(=O)Nc5ccc(F)cc5)CC4)cc3)c2cc1OC` gave a habituation of -4.58.
`CNCc1ccc(-c2[nH]c3cc(F)cc4c3c2CCNC4=O)cc1` [Rucaparib camsylate] was tested, and the habituation was 5.03.
`CN(C)C(=N)NC(=N)N` [Metformin hydrochloride] showed a habituation of 2.17.
Compound `CNS(=O)(=O)Cc1ccc2[nH]cc(CCN(C)C)c2c1` [Sumatriptan succinate] has a habituation of 2.06.
Work on `C#CCN[C@@H]1CCc2ccccc21` [Rasagiline mesylate] yielded a habituation of 3.64.
`O=c1n(CCCN2CCN(c3cccc(Cl)c3)CC2)nc2ccccn12` [Trazodone hydrochloride] was tested, and the habituation was -12.5.
Compound `C[C@H]1O[C@H](O[C@H]2[C@H](O)[C@@H](O)[C@@H](O[C@H]3[C@H](O)[C@@H](O)C(O)O[C@@H]3CO)O[C@@H]2CO)[C@H](O)[C@@H](O)[C@@H]1N[C@H]1C=C(CO)[C@@H](O)[C@H](O)[C@H]1O` (some centres not stated) [Acarbose] has a habituation of 1.19.

— the supplement of paper PMC9950053
